In PubChem BioAssay (NCI) one finds growth inhibition data, which are given here for 13 compounds.

The nature of test [1]: NCI Yeast Anticancer Drug Screen. Data for the mec2-1 strain (AID 157). The note with it: S. cerevisiae mec2-1 strain, hits give high values. An outline of the steps:
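Mutant yeast (mec2-1) grown with compound; growth inhibition relative to vehicle control reported.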

Test [2] in a line: NCI Yeast Anticancer Drug Screen. Data for the sgs1 mgt1 strain (AID 161).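 Further: 0% = growth of cultures given vehicle only.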 The note with it: S. cerevisiae sgs1 mgt1 strain, hits give high values. The essentials: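 Percent growth inhibition was derived by comparing compound-exposed mutant yeast with vehicle-exposed cultures. The strain carries alterations in DNA damage repair.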
Test [3] is described as follows: NCI Yeast Anticancer Drug Screen. Data for the cln2 rad14 strain (AID 165).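 Further: 0% = growth equal to vehicle treated cultures.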 The note with it: S. cerevisiae cln2 rad14 strain, hits give high values. An outline of the steps: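 Readout is yeast growth inhibition versus vehicle-treated controls, using a strain with cln2 and rad14 alterations exposed to compound.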
Test [4] is described as follows: NCI Yeast Anticancer Drug Screen. Data for the bub3 strain (AID 167). Particulars: S. cerevisiae bub3 mutant strain, hits give high values. The essentials:
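Readout: yeast growth inhibition, expressed relative to vehicle-only wells. The test organism is a mutant strain from a panel with lesions in DNA repair or checkpoint genes.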

The nature of test [5]: NCI Yeast Anticancer Drug Screen. Data for the mlh1 rad18 strain (AID 175). Particulars: S. cerevisiae mlh1 rad18 strain growth inhibition, hits give high values. An outline of the steps: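 Genetically defined yeast (DNA repair-deficient) exposed to compounds; growth inhibition determined relative to vehicle.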
A short description of test [6]: NCI Yeast Anticancer Drug Screen. Data for the rad50 strain (AID 155).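 Further: 0% = growth of vehicle-only cultures of the same strain.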 Particulars: S. cerevisiae rad50 strain growth inhibition, hits give high values. An outline of the steps:
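Readout: growth inhibition relative to vehicle-treated cultures. Compound exposure was carried out in a genetically defined yeast strain deficient in DNA damage repair.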

Where [7] appears, read: at 5.0 µM (retest, dose inferred, filed as 0.5).
Setting [8] is: at 50.0 µM (retest, dose inferred, filed as 5.0).

Where “and” joins values, the source holds several entries; their conditions need not be identical. Equal values may be shown once. About 79,000 compounds went through this panel and 15% of them were active in at least one assay; those are over-represented in the sample as a whole. Unmarked numbers belong to inactive results. Calls of active or inactive are those of the source. No stated cut-off is given here; in the data, active means growth inhibition above about 70%; inactive means the rest.

Take `COc1ccc(/C=C2/C(=O)ON=C2C)cc1OC`: the growth inhibition in test [1] (setting [7]) is -14%; in test [1] (setting [8]), 48%; in test [1] (at 50.0 µM), 85.5% (active); in test [2] (setting [7]), -14%; in test [2] (setting [8]), 48%; in test [2] (at 50.0 µM), 89.1% (active). The growth inhibition was -12% in test [3] (setting [7]); 17% in test [3] (setting [8]); 42.7% in test [3] (at 50.0 µM); -3% in test [4] (setting [7]); 55% in test [4] (setting [8]); 94.6% (active) in test [4] (at 50.0 µM). In addition, the results for the growth inhibition in test [5] (setting [7]), in test [5] (setting [8]) and in test [5] (at 50.0 µM) were -9%, 61% and 79.2% (active), respectively.
On to `CSc1ccccc1C(=O)O`, for which the growth inhibition in test [6] (at 50.0 µM) is -0.25% and -1.5% and -11%; in test [1] (at 50.0 µM), -1.9% and -7.55% and 25.9%; in test [2] (at 50.0 µM), -10.4% and -1.2% and 31.2%; in test [3] (at 50.0 µM), -32.9% and -15.8% and 17.3%; in test [4] (at 50.0 µM), -30.5% and -6.5% and -34%; in test [5] (at 50.0 µM), -7.45% and -1.95% and -8.9%.
With `NCC(=O)NC(CO)C(=O)O` (stereo unspecified), the growth inhibition in test [6] (at 50.0 µM) was -8.05% and -12.9% and -12.8%; in test [1] (at 50.0 µM), -10.5% and -5.1% and -4.35%; in test [2] (at 50.0 µM), -12.2% and -2.65% and -3.75%; in test [3] (at 50.0 µM), -34.1% and -5.75% and -10.1%; in test [4] (at 50.0 µM), -24.7% and -11.4% and -3.6%; in test [5] (at 50.0 µM), -3.35% and -12.8% and -9.4%.
Turning to `CS(=O)(=O)c1ccc(C[N+]23CN4CN(CN(C4)C2)C3)cc1`, the growth inhibition was -9% in test [6] (setting [7]); -2% in test [6] (setting [8]); -8.25% in test [6] (at 50.0 µM); -20% in test [2] (setting [7]); -5% in test [2] (setting [8]); -0.8% in test [2] (at 50.0 µM). Moreover, the growth inhibition in test [3] (setting [7]) is -8%; in test [3] (setting [8]), -4%; in test [3] (at 50.0 µM) it was 43.4%; in test [4] (setting [7]), -4%; in test [4] (setting [8]) it was 6%; in test [4] (at 50.0 µM) it was -4.75%. Besides, the growth inhibition in test [5] (setting [7]) was -9%; in test [5] (setting [8]) it was -4%; in test [5] (at 50.0 µM) it was 1.85%.
Turning to `COC1OC2COC(c3ccccc3)OC2C(O)C1O` (stereo unspecified), the growth inhibition in test [6] (at 50.0 µM) was -23.9% and 17.1% and 20.4%; in test [1] (at 50.0 µM) it was -11.6% and -15.6% and -3.65%; in test [2] (at 50.0 µM), -3.35% and 7.95% and 0.55%; in test [3] (at 50.0 µM), -29.2% and -46% and -45.3%; in test [4] (at 50.0 µM), -9.35% and -19.9% and -17.4%; in test [5] (at 50.0 µM), -3.15% and -3.95% and 9.8%.
As for `C/C(=N\NC(=S)Nc1ccc(C(=O)O)cc1C)c1ccc2ccccc2n1`, the growth inhibition in test [1] (setting [7]) is 20%; in test [1] (setting [8]), 62%; in test [1] (at 50.0 µM), 97.8% (active); in test [2] (setting [7]), -3%; in test [2] (setting [8]) it was 42%; in test [2] (at 50.0 µM) it was 81.6% (active). The growth inhibition is 11% in test [3] (setting [7]); 30% in test [3] (setting [8]); 33% in test [3] (at 50.0 µM); 0% in test [4] (setting [7]); 45% in test [4] (setting [8]); 34% in test [4] (at 50.0 µM). The growth inhibition in test [5] (setting [7]) was -1%; in test [5] (setting [8]) it was 49%; in test [5] (at 50.0 µM), 91.7% (active).
`O=C1C(=O)N(c2ccc(Cl)c(Cl)c2)C(=O)C(=O)C1c1nc2ccccc2o1`: the growth inhibition was 21% in test [6] (setting [7]); 98% (active) in test [6] (setting [8]); 97.2% (active) in test [6] (at 50.0 µM); 27% in test [2] (setting [7]); 95% (active) in test [2] (setting [8]); 97.2% (active) in test [2] (at 50.0 µM). Further, the growth inhibition in test [3] (setting [7]) was 22%; in test [3] (setting [8]), 90% (active); in test [3] (at 50.0 µM), 94.8% (active); in test [4] (setting [7]), 3%; in test [4] (setting [8]) it was 96% (active); in test [4] (at 50.0 µM), 83.1% (active). The growth inhibition was 14% in test [5] (setting [7]), 95% (active) in test [5] (setting [8]) and 96.7% (active) in test [5] (at 50.0 µM).
With `C[Si](C)c1cccc(Cl)c1`, the growth inhibition in test [6] (setting [7]) was 2%; in test [6] (setting [8]), 5%; in test [6] (at 50.0 µM), 0.25%; in test [2] (setting [7]), -1%; in test [2] (setting [8]) it was -3%; in test [2] (at 50.0 µM) it was 6.9%. In addition, the growth inhibition is 8% in test [3] (setting [7]); 6% in test [3] (setting [8]); 13.8% in test [3] (at 50.0 µM); 1% in test [4] (setting [7]); 0% in test [4] (setting [8]); 7.55% in test [4] (at 50.0 µM). The growth inhibition was -29% in test [5] (setting [7]), 1% in test [5] (setting [8]) and -0.75% in test [5] (at 50.0 µM).
On to `O=c1[nH]c2ccccc2c(O)c1/C=N/C(=S)NCCc1ccccc1`, for which the growth inhibition in test [6] (setting [7]) was 26%; in test [6] (setting [8]), 28%; in test [6] (at 50.0 µM) it was -41.5%; in test [2] (setting [7]), 28%; in test [2] (setting [8]) it was 29%; in test [2] (at 50.0 µM), 5.4%. Also, the growth inhibition in test [3] (setting [7]) was 21%; in test [3] (setting [8]), 11%; in test [3] (at 50.0 µM), 9.6%; in test [4] (setting [7]), 30%; in test [4] (setting [8]), 20%; in test [4] (at 50.0 µM), 4.65%. Further, the values for the growth inhibition in test [5] (setting [7]), in test [5] (setting [8]) and in test [5] (at 50.0 µM) were 28%, 22% and 7.5%, respectively.
For `Cc1cc2nc3n(c2cc1C)C(c1c(F)cccc1F)SC3` (stereo unspecified), the growth inhibition in test [1] (setting [7]) was 16%; in test [1] (setting [8]), 12%; in test [1] (at 50.0 µM), -14.7%; in test [2] (setting [7]), 27%; in test [2] (setting [8]) it was 24%; in test [2] (at 50.0 µM), 9.1%. Also, the growth inhibition in test [3] (setting [7]) was 12%; in test [3] (setting [8]) it was 23%; in test [3] (at 50.0 µM), -6.1%; in test [4] (setting [7]), 26%; in test [4] (setting [8]), 25%; in test [4] (at 50.0 µM), 30.5%. Further, the growth inhibition in test [5] (setting [7]) is 26%; in test [5] (setting [8]), 22%; in test [5] (at 50.0 µM), -0.35%.
Consider `OCC(O)C(O)C(O)C(O)CNCC(O)C(O)C(O)C(O)CO` (stereo unspecified), for which the growth inhibition is 5.3% and 10.1% and 19.6% in test [6] (at 50.0 µM); 15% and 17.2% and 10.3% in test [1] (at 50.0 µM); 12.8% and 14.3% and -2.5% in test [2] (at 50.0 µM); -6.2% and -7.7% and -3.1% in test [3] (at 50.0 µM); 13% and 14.2% and 3.75% in test [4] (at 50.0 µM); 17.4% and 21% and 20.8% in test [5] (at 50.0 µM).
Take `ON(Cc1ccccc1)C(=S)c1ccccc1`: the growth inhibition is 23% in test [6] (setting [7]); 98% (active) in test [6] (setting [8]); 91.3% (active) in test [6] (at 50.0 µM); 1% in test [3] (setting [7]); 92% (active) in test [3] (setting [8]); 89.3% (active) in test [3] (at 50.0 µM). The growth inhibition in test [4] (setting [7]) is 31%; in test [4] (setting [8]), 98% (active); in test [4] (at 50.0 µM), 89% (active); in test [5] (setting [7]), 25%; in test [5] (setting [8]) it was 98% (active); in test [5] (at 50.0 µM), 90.7% (active).
Consider `CCCCCCCCCCCC[n+]1ccc(C#N)cc1`, for which the growth inhibition in test [1] (setting [7]) is 30%; in test [1] (setting [8]) it was 98% (active); in test [1] (at 50.0 µM) it was 95.9% (active); in test [2] (setting [7]), 28%; in test [2] (setting [8]), 97% (active); in test [2] (at 50.0 µM) it was -5.4%. Also, the growth inhibition in test [3] (setting [7]) is 26%; in test [3] (setting [8]) it was 78% (active); in test [3] (at 50.0 µM), 84.4% (active); in test [4] (setting [7]), 34%; in test [4] (setting [8]), 92% (active); in test [4] (at 50.0 µM), 47.8%. Moreover, the growth inhibition in test [5] (setting [7]) was 16%; in test [5] (setting [8]) it was 92% (active); in test [5] (at 50.0 µM), 99.5% (active).
